# Among all 360,000 compounds or so, about 1,800 (0.5%) were called active. What follows is part of a selection rich in actives, with near analogues and random picks from the rest. A number with no mark means an inactive call.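 The calls were made as follows: active = mean inhibition of at least 75% with every replicate also reaching 75%; inconclusive = mean inhibition at least 75% but some replicate below; inactive = mean inhibition below 75%.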
# Test: Shn3 3'UTR reporter decrease in osteoblasts – cell-based, Clone20 osteoblasts, firefly luciferase, set 2, Schnurri-3 inhibitor project, primary screen (AID 588674);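 also: 0% = median of neutral control wells and 100% = pilot-screen positive control compound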
# Settings: Clone20 osteoblast Shn3 3'UTR firefly luciferase, 24 h; at 12.5 µM; stronger effect = higher value
row,Compound,inhibition
1,CN(CCO)S(=O)(=O)c1ccc2c(c1)C(=O)c1cc(S(=O)(=O)N(C)CCO)ccc1-2,16.6%
2,C=CCn1c(C)cc(C2=NNC(=NCC)SC2)c1C,91% (active)
3,COc1cc(C(C)=O)ccc1OC(C)C(=O)Nc1ccc(S(=O)(=O)N2CCCC2)cc1 (stereo unspecified),-9.75%
4,Cc1cc(-n2nc(C)cc2C)n2ncc(-c3ccccc3)c2n1,-43%
5,Cc1cc(=O)oc2cc(OC(C)C(=O)Nc3ccc(N4CCOCC4)cc3)ccc12 (stereo unspecified),10%
6,CCS(=O)(=O)Nc1ccc(C(=O)NCCSc2ccccc2)cc1,-6.43%
7,Cc1cc(C)c(S(=O)(=O)N2CCCC2CNC(=O)c2ccc3c(c2)OCO3)c(C)c1 (stereo unspecified),7.24%
8,O=C(NC1=CC(=O)c2ccccc2C1=O)c1ccccc1,93.6% (active)
9,COc1ccc(NC(=O)CCCOc2ccc(C(C)=O)cc2)cc1S(=O)(=O)N1CCCCC1,42.4%
10,COc1ccc(/C=C/C(=O)c2c(O)cc(OC)cc2OC)cc1,-43.5%
11,O=C(O)Cc1ccc(NCc2ccccc2Cl)cc1,-22.2%
12,Cc1ccc(C)c(N2CCN(C(=O)CCCn3c(=O)c4cccn4c4cccnc43)CC2)c1,8.64%
13,CCc1nnc(NC(=O)CCN(c2ccc(C)cc2)S(=O)(=O)c2ccccc2)s1,-20.5%
14,Cc1cccc(CN2CCC(CNC(=O)Nc3ccc(F)c(Cl)c3)CC2)c1,31.4%
15,COc1cc(OC)cc(C(=O)NC2CCN(C(=O)N3c4ccccc4Sc4ccccc43)CC2)c1,38.1%
16,COc1cc(NC(=O)C2=C(C)OCCS2)c(Cl)cc1C(=O)NCCCN1CCCC(C)C1 (stereo unspecified),-6.28%
17,CCN(CC)c1ccc(/C=N/Nc2nc(C)cc(C)n2)c(O)c1,89.4% (active)
18,COc1ccc(C(N)c2csc(NC(=O)Nc3cccc(C(F)(F)F)c3)n2)cc1 (stereo unspecified),11.3%
19,CCNC(=S)N1CCN(c2ncccn2)CC1,-18.4%
20,Cc1ccc(COc2ccc(C(=O)NN)cc2)cc1,-0.097%
21,S=C(NN=Cc1ccccn1)Nc1ccccn1,67.3%
22,CC1(C)CC(N2CCN(C(c3ccccc3)c3ccccc3)CC2)=CC(=[N+]2CCCCC2)C1,88.3% (active)
23,COc1c(C=O)c(CCN(C)C(=O)c2ccc(F)cc2)cc2c1OCO2,-0.0815%
24,CC1CC(NC(=S)N(C)C)CC(C)(C)C1 (stereo unspecified),-11.6%
25,N#Cc1c(-c2ccccc2)nc(SCc2cccc(C(F)(F)F)c2)[nH]c1=O,-18.7%
26,O=C(NNc1ccccc1Cl)C(O)(c1cccc(C(F)(F)F)c1)c1cccc(C(F)(F)F)c1,20.3%

# Source: PubChem BioAssay AID588674 (Broad Institute, 2011)
